Screens: PubChem BioAssay, National Center for Advancing Translational Sciences (NCATS)
G9a inh: G9a (human) methyltransferase inhibition. Potency, µM (titrated, usually from 102 µM), for inactives: at the highest dose activity, negative = inhibition, hits mostly inhibitors. Q96KQ7. G9a H3K9 monomethylation, AlphaScreen, 2 h. hit rate 8.8% among 350,000; note: % is set by controls: 0 for no effect and ±100 for the full control effect; nearly all actives have a fitted effect of over 75% in size
Target sequence (Q96KQ7 913-1193 limits assumed): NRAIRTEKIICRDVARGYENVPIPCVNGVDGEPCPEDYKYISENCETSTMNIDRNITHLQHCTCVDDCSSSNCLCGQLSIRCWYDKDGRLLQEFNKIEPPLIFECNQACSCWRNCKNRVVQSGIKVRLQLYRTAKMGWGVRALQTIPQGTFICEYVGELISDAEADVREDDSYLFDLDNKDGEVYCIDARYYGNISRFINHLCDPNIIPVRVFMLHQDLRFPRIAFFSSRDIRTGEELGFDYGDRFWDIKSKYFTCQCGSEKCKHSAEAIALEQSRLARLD
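Using a bead-based AlphaScreen, monomethylated H3K9 product from 2 h room-temperature reactions (G9a 20 nM, peptide 500 nM, SAM 20 uM) was detected with 0.5 ug/mL rabbit anti-H3K9me1 antibody.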
BAZ2B inh: blocks human BAZ2B; AlphaScreen BAZ2B-H3K14Ac peptide displacement; Potency, µM (series often up to 114 µM), inactives show at the highest dose activity change, negative = inhibition, hits mostly inhibitors; Q9UIF8; AID 504333; hit rate 4.4% among 360,000; note: % is set by controls: 0 for no effect and ±100 for the full control effect; nearly all actives have a fitted effect of over 60% in size
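Inhibition is scored as reduced AlphaScreen emission. The BAZ2B/b-H3(5-23)K14Ac complex (50 nM each) in PBS pH 7.4, 0.01% Tween-20 meets compound (up to 110 uM) for 30 min at RT before bead addition.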
L3MBTL1 block: blocks human L3MBTL1; Q9Y468; AlphaScreen L3MBTL1–H3K9me1 peptide binding; Potency, µM (doses to about 57.1 µM), inactives show at the top dose activity, negative = inhibition, most hits filed as inhibitors; hit rate 0.66% among 230,000; AID 485360; note: % is set by controls: 0 for no effect and ±100 for the full control effect; nearly all actives have a fitted effect of over 60% in size
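AlphaScreen assay: L3MBTL1 (50 nM final) was preincubated 30 min at room temperature with biotinylated H3(1-15)K9me1 peptide (75 nM final), then 30 min with library compounds; streptavidin donor and nickel chelate acceptor beads (10 ug/mL final) added, 30 min dark.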
Sfp PPTase inh: inhibitors of Bacillus subtilis Sfp phosphopantetheinyl transferase; Q9F4F7; Biochemical Sfp PPTase activity, qHTS; Potency, µM, for inactives: largest response in the series, negative = inhibition, actives largely listed as inhibitors; hit rate 3.5% among 310,000; AID 1490;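 note: the enzyme is Sfp with the accession as filed and its product quenches rhodamine fluorescence; 0% = enzyme reaction without inhibitor and -100% = no enzyme wells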
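Sfp 15 nM + cpd, 15 min RT; start w/ rhodamine-CoA 5 uM, BHQ-2-YbbR 12.5 uM (final); 50 mM Hepes pH 7.6, 10 mM MgCl2, 0.01% NP-40, 0.01% BSA; read 525/598 nm at 0 and 30 min.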
JMJD2A Tudor inh: blocks the human JMJD2A Tudor domain; AlphaScreen JMJD2A-Tudor / H3K4me3 peptide binding; Potency, µM (top dose mostly 114 µM), inactives show at the top dose activity change, negative = inhibition, usual class: inhibitors; hit rate 4.4% among 390,000; AID 504339; note: % is set by controls: 0 for no effect and ±100 for the full control effect; nearly all actives have a fitted effect of over 50% in size
HP1b binding inh: inhibitors of HP1-beta chromodomain binding to methylated histone tails | AlphaScreen HP1-beta / biotin-H3K9me3 peptide binding | Potency, µM (titrated, usually from 114 µM), for inactives: at the highest dose activity change, negative = inhibition, usual class: inhibitors | hit rate 0.56% among 390,000 | P83916; note: nearly all actives have a fitted effect of over 70% in size
Target sequence (P83916 whole entry, looked up): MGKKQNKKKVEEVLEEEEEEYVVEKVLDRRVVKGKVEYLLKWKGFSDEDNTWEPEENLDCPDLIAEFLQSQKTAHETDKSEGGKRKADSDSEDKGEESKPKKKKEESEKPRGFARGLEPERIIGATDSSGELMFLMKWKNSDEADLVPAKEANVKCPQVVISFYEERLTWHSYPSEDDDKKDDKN
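Compound inhibition of the preformed complex between 50 nM HP1-beta and 50 nM biotinylated H3K9me3 peptide was read by AlphaScreen. Buffer was PBS pH 7.4 with 0.01% Tween-20. Incubations ran 30 min at room temperature, with 10 ug/mL donor/acceptor beads.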
Numbers without * were called inactive; [ ] = dose if it differs, or a comment. Rows were chosen to be rich in hits. Some 12% of all compounds tested hit in one or more screens of this group. Calls come from the whole dose curve; as a rule, active = well fitted curve in the direction sought with a large enough effect; inconclusive = small, poorly fitted or top-dose-only effect, or another doubt; inactive = no such curve, though single readings can be large; an effect the other way counts as inactive or inconclusive. Potency is the fitted concentration of half-maximal effect.

Cc1nn(C(=O)c2cccc(F)c2)c(C)c1S(=O)(=O)N1CCOCC1 was read as G9a inh -6%[59 µM], BAZ2B inh 3%, JMJD2A Tudor inh 5% and HP1b binding inh 41%[57 µM].
For Cc1c(Cl)cccc1NC(=O)CCS(=O)(=O)c1ccc2c(c1)CC(C)N2C(=O)C1CC1 (stereo unspecified) the results were G9a inh 2%[59 µM], BAZ2B inh -20%, JMJD2A Tudor inh 9% and HP1b binding inh 53%.
`OC(COc1ccccc1)CN1CCCC1` (stereo unspecified) gave G9a inh -29%, BAZ2B inh 79µM*, L3MBTL1 block -1%, Sfp PPTase inh -9%, JMJD2A Tudor inh 56µM* and HP1b binding inh 0%.
For COc1cc(OC)cc(-c2nnc(SCC(=O)c3ccc([N+](=O)[O-])cc3)o2)c1 the results were G9a inh 6%[59 µM], BAZ2B inh -17%, JMJD2A Tudor inh 2% and HP1b binding inh 44%.
Screening COc1ccc(CNC(=O)c2sc(=S)n(-c3ccccc3)c2N)cc1 returned BAZ2B inh -11%, Sfp PPTase inh 25µM*, JMJD2A Tudor inh -22% and HP1b binding inh inconclusive.
`Cc1ccc(NC(=O)Cn2nnc(-c3ccccc3)n2)c(C)c1` gave G9a inh 11%[59 µM], BAZ2B inh 0%, JMJD2A Tudor inh 6% and HP1b binding inh 15%.
For CCOc1ccc(-n2nnnc2SCC(=O)NNC(=O)c2ccco2)cc1 the results were BAZ2B inh 0%, L3MBTL1 block 12%, Sfp PPTase inh -8%, JMJD2A Tudor inh 22µM* and HP1b binding inh -7%.
c1ccc(C2=NNC(=NC3CC3)SC2)cc1 was read as G9a inh inconclusive, BAZ2B inh 9%, L3MBTL1 block 8%, Sfp PPTase inh 45µM*, JMJD2A Tudor inh -21% and HP1b binding inh 7%.
Screening O=C(CCc1ccccc1)Nc1nc2nc(-c3ccccc3)cc(=O)n2[nH]1 returned G9a inh inconclusive, BAZ2B inh 5%, L3MBTL1 block -1%, Sfp PPTase inh 13%, JMJD2A Tudor inh -31% and HP1b binding inh 22%.
For FC(F)(F)c1ccccc1/C=N/n1c(C2CCCCC2)n[nH]c1=S the results were G9a inh 8.9µM*, BAZ2B inh -36%, Sfp PPTase inh inconclusive, JMJD2A Tudor inh inconclusive and HP1b binding inh -11%.
For COc1ccc(OCC(=O)OCc2cc(=O)n3cc(C)sc3n2)cc1 the results were G9a inh 13%[59 µM], BAZ2B inh -7%, JMJD2A Tudor inh -11% and HP1b binding inh 5%.
For COc1ccc(C(Nc2cc(C)ccn2)c2ccc3ccc(C)nc3c2O)cc1 (stereo unspecified) the results were G9a inh 4µM*, BAZ2B inh -25%, Sfp PPTase inh 6%, JMJD2A Tudor inh inconclusive and HP1b binding inh -13%.
CCOc1ccccc1OCC(=O)Nc1cc(S(=O)(=O)N2CCCCC2)ccc1N1CCN(CC)CC1 was read as G9a inh 3.5µM*, BAZ2B inh -1%, L3MBTL1 block -6%, JMJD2A Tudor inh -24% and HP1b binding inh -14%.
Screening CSc1ccc(C2c3c(-c4ccccc4O)n[nH]c3C(=O)N2Cc2ccncc2)cc1 (stereo unspecified) returned G9a inh -11%[59 µM], BAZ2B inh inconclusive, JMJD2A Tudor inh inconclusive and HP1b binding inh 11%.
`COc1ccc(-c2cc3nc(C)c(CCC(=O)NC(C)c4ccccc4)c(C)n3n2)c(OC)c1` (stereo unspecified) gave G9a inh -2%[59 µM], BAZ2B inh inconclusive, JMJD2A Tudor inh -20% and HP1b binding inh 13%.
`CCOC(=O)c1ccc(NC(=S)NCCCn2ccnc2)cc1` gave G9a inh inconclusive, BAZ2B inh 56µM*, L3MBTL1 block -18%, Sfp PPTase inh 4%, JMJD2A Tudor inh -26% and HP1b binding inh 38%.
For Cc1c(Cl)cnc(NC(=O)COC(=O)/C=C/c2ccco2)c1Cl the results were G9a inh 45µM*, BAZ2B inh 50µM*, L3MBTL1 block inconclusive, JMJD2A Tudor inh inconclusive and HP1b binding inh -4%.
For O=C(COc1cccc([N+](=O)[O-])c1)N/N=C/c1ccco1 the results were G9a inh inconclusive, BAZ2B inh inconclusive, L3MBTL1 block -11%, Sfp PPTase inh 11%, JMJD2A Tudor inh inconclusive and HP1b binding inh 3%.
Screening CCc1ccc(CNC(=O)COc2cc(=O)n(CC)c3ccccc23)cc1 returned G9a inh inconclusive, BAZ2B inh -9%, JMJD2A Tudor inh -21% and HP1b binding inh 25%.
For CC(C)CCNCC(=O)NC(c1ccccc1)c1ccccc1 the results were G9a inh 5.6µM*, BAZ2B inh 56µM*, L3MBTL1 block 30%, Sfp PPTase inh -4%, JMJD2A Tudor inh 32µM* and HP1b binding inh 13%.
Screening COc1cccc(NC(=O)c2ccc(-c3nc(COc4ccccc4)c(C)o3)cc2)c1 returned G9a inh 0%[59 µM], BAZ2B inh 6%, JMJD2A Tudor inh -17% and HP1b binding inh 36%.
For CC1CC(C)(C)NC(=S)N1CCC(=O)N1CCN(c2ccccc2)CC1 (stereo unspecified) the results were G9a inh 40µM*, BAZ2B inh -22%, L3MBTL1 block 11%, Sfp PPTase inh -3%, JMJD2A Tudor inh -4% and HP1b binding inh 7%.
`CN(C)c1ccc(-c2cncnc2NCc2ccccc2)cc1` gave Sfp PPTase inh -18%.
Screening O=C(COC(=O)c1ccc(S(=O)(=O)NCc2ccco2)cc1)Nc1ccccc1OC(F)F returned G9a inh 50µM*, BAZ2B inh 47%, L3MBTL1 block -17%, Sfp PPTase inh 32µM*, JMJD2A Tudor inh -19% and HP1b binding inh 4%.
For Clc1ccc(OCc2nc(-c3ccccn3)n[nH]2)cc1 the results were G9a inh 85%[59 µM], BAZ2B inh 22µM*, L3MBTL1 block inconclusive, Sfp PPTase inh 2%, JMJD2A Tudor inh 20µM* and HP1b binding inh 53%.
CC(=O)[C@@H]1[C@@H](C(=O)c2ccc(F)cc2)[C@]2(C(=O)Nc3ccccc32)[C@H]2C=Cc3cc(F)ccc3N12 was read as G9a inh inconclusive, BAZ2B inh -26%, Sfp PPTase inh 20µM*, JMJD2A Tudor inh inconclusive and HP1b binding inh inconclusive.
